According to publication PMC5540273 (PLoS ONE, 2017):

How the values were obtained:
Conditions in all cases: concentration: 1 μM, replicates: in singlicate; n = 1
[1] = test system: MAP3K15
[2] = test system: MAP3K1
[3] = test system: MAP3K2
[4] = test system: MAP3K3
[5] = test system: MAP3K4
[6] = test system: MAP4K2
[7] = test system: MAP4K3
[8] = test system: MAP4K4
[9] = test system: MAP4K5
[10] = test system: MAPKAPK2
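Also: KINOMEscan kinase panel screen.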

| SMILES | %Inh [1] [%] | %Inh [2] [%] | %Inh [3] [%] | %Inh [4] [%] | %Inh [5] [%] | %Inh [6] [%] | %Inh [7] [%] | %Inh [8] [%] | %Inh [9] [%] | %Inh [10] [%] |
| --- | --- | --- | --- | --- | --- | --- | --- | --- | --- | --- |
| CSc1cccc2c(-c3ccncn3)c(-c3ccc(F)cc3)nn12 [GW514786] | 21 | 14 | 0 | 0 | 0 | 0 | 0 | 2 | 0 | 67 |
| O=C(NC1CCN(c2ccnc(Nc3ccc(F)cc3)n2)C1)c1cc2ccccc2s1 (stereo not drawn) [GSK1379716] | 0 | 16 | 12 | 0 | 0 | 0 | 0 | 0 | 0 | 32 |
| O=C(Nc1ccccc1F)NC1CCN(c2ccnc(Nc3ccc(F)cc3)n2)CC1 [GSK1379800] | 0 | 13 | 0 | 0 | 0 | 0 | 0 | 0 | 0 | 6 |
| O=C(Nc1cccc(-c2nn3ncccc3c2-c2ccnc(Nc3ccccc3)n2)c1)c1c(F)cccc1F [GSK198271] | 0 | 3 | 35 | 0 | 35 | 0 | 33 | 33 | 84 | 24 |
| Cc1ccc(S(=O)(=O)Nc2ccc(Nc3nccc(Nc4cccc5[nH]ncc45)n3)cc2)cc1 [GSK581271] | 0 | 5 | 3 | 0 | 7 | 0 | 34 | 0 | 0 | 0 |
| Cn1cc(-c2ccc3c(c2)CCN3C(=O)Cc2cccc(F)c2)c2c(N)ncnc21 [GSK2603358] | 0 | 15 | 84 | 50 | 66 | 18 | 64 | 0 | 57 | 31 |
| CCn1c(-c2nonc2N)nc2c(C#CC(C)(C)O)nc(OC[C@H](N)c3ccccc3)cc21 [GSK943949] | 0 | 0 | 57 | 55 | 1 | 19 | 11 | 8 | 40 | 0 |
| CN1CCN(CCCNc2nccc(-c3c(-c4ccc(F)cc4)nn4cc(C(F)(F)F)ccc34)n2)CC1 [GW621581] | 4 | 4 | 0 | 0 | 0 | 0 | 30 | 33 | 0 | 5 |
| Cl.c1ccc(-c2ccc3c(Nc4ccc5[nH]ccc5c4)ccnc3c2)nc1 [GW440138] | 0 | 1 | 0 | 0 | 9 | 46 | 0 | 12 | 0 | 9 |
| C[C@@H]1CC[C@@H](C(=O)Nc2ccccc2)CN1c1cc(-c2ccc3c(N)n[nH]c3c2)nc(N)n1 [GSK2286062] | 46 | 0 | 16 | 0 | 4 | 3 | 0 | 0 | 0 | 0 |
| Cc1ccc(C(=O)Nc2ccc(Nc3ccnc4cc(-c5nccs5)ccc34)cc2O)cc1.Cl [GW494702] | 16 | 14 | 0 | 0 | 19 | 0 | 0 | 5 | 71 | 17 |
| COc1ccc(CNC(=O)NC2CCN(c3ccnc(Nc4ccc(F)cc4)n3)CC2)cc1 [GSK1379788] | 0 | 4 | 0 | 0 | 0 | 0 | 0 | 2 | 0 | 1 |
| CCc1ccc(-c2ccc3c(c2)-c2c(cnn2C)S(=O)(=O)N3C)cc1 | 0 | 34 | 0 | 0 | 23 | 0 | 3 | 0 | 1 | 13 |
| COc1ccc(Nc2nccc(NCCNC(=O)c3cc4ccccc4s3)n2)cc1 [GSK1379896] | 0 | 15 | 0 | 0 | 24 | 0 | 0 | 1 | 8 | 2 |
| Cc1cccc(Nc2nc(N[C@H]3CCNC3)ncc2C(N)=O)c1.Cl [GSK2197149] | 0 | 0 | 88 | 60 | 45 | 88 | 40 | 73 | 33 | 0 |
| Cl.Cl.NCC(NCc1ccc(-c2ccnc3[nH]ccc23)s1)c1ccccc1 (stereo not drawn) [GSK1321565] | 0 | 0 | 63 | 29 | 0 | 64 | 2 | 0 | 0 | 0 |
| O=C(Nc1cccc(-c2nn3ccccc3c2-c2ccnc(Nc3cccc(F)c3)n2)c1)c1c(F)ccc(F)c1Cl [GSK357952] | 66 | 0 | 20 | 7 | 24 | 0 | 1 | 28 | 51 | 14 |
| Nc1ncc(-c2cccnc2)c2scc(-c3ccc4c(c3)CCN4C(=O)Cc3ccccc3)c12 [GSK683281] | 100 | 41 | 56 | 18 | 69 | 23 | 95.2 | 8 | 98.8 | 24 |
| C[C@@H](Oc1cc(-n2cnc3cc(-c4ccnc(NCCS(C)(=O)=O)c4)ccc32)sc1C(N)=O)c1ccccc1Cl [GSK907232] | 6 | 92 | 10 | 0 | 35 | 20 | 85 | 21 | 96.3 | 0 |
| Cl.Cl.NCC(NC(=O)c1cc(-c2ccccc2)c(-c2ccnc3[nH]ccc23)s1)c1ccccc1 (stereo not drawn) [GSK1321561] | 0 | 22 | 27 | 0 | 0 | 64 | 0 | 98 | 24 | 0 |
| CCS(=O)(=O)c1ccc(OC)c(Nc2nccc(-c3c(-c4cccc(NC(=O)c5c(F)cccc5F)c4)nn4ncccc34)n2)c1 [GSK326180] | 0 | 10 | 6 | 0 | 7 | 0 | 22 | 3 | 0 | 34 |
| COc1cc2c(cc1OCCN1CCNCC1)ncc1c3ccc(C#N)cc3[nH]c21 | 90.1 | 33 | 4 | 14 | 7 | 51 | 8 | 32 | 5 | 0 |
| CN(C)Cc1ccc(-c2ccc3c(Nc4ccc(Oc5ccccn5)cc4)ccnc3c2)o1 [GW567148] | 0 | 14 | 0 | 0 | 0 | 5 | 0 | 6 | 61 | 3 |
| CN(C)S(=O)(=O)c1cc(-c2ccc3nccc(-c4cccc(S(N)(=O)=O)c4)c3c2)cnc1N [GSK1669921] | 23 | 6 | 0 | 0 | 0 | 13 | 5 | 0 | 0 | 19 |
| Cl.Cl.NCC(C(=O)Nc1cc(Br)c(-c2ccnc3[nH]ccc23)s1)c1ccccc1 (stereo not drawn) [GSK1269851] | 0 | 17 | 13 | 0 | 63 | 13 | 0 | 20 | 0 | 0 |
| CN1CCN(Cc2cccc(-c3ccc4c(Nc5ccc(Oc6ccccc6)cc5)ccnc4c3)c2)CC1 [GW578342] | 0 | 0 | 0 | 0 | 15 | 0 | 0 | 0 | 0 | 3 |
| c1ccc(-c2n[nH]cc2Nc2ccnc3ccccc23)nc1 [GW694077] | 6 | 0 | 38 | 0 | 9 | 65 | 0 | 20 | 0 | 0 |
| COc1cc(Nc2nccc(N3CCC(NC(=O)Nc4cccc(C(C)=O)c4)C3)n2)cc(OC)c1OC (stereo not drawn) [GSK1379753] | 0 | 1 | 22 | 0 | 0 | 8 | 0 | 3 | 0 | 0 |
| CC(C)(C)c1ccc2nccc(Nc3cccc(O)c3)c2c1 [GW856795] | 0 | 0 | 0 | 0 | 0 | 100 | 0 | 23 | 29 | 11 |
| c1ccc(-c2cnc3nccnn23)cc1 [AH20685] | 0 | 0 | 0 | 0 | 21 | 0 | 0 | 0 | 0 | 0 |
